Measured values reported in PubChem BioAssay (EPA / NIEHS).
Records with an inconclusive call do not appear. Activity calls are given as the source filed them. How the source made its calls: active means hit-call score of the fitted dose curve at least 0.9, where 1 is the maximum; inconclusive means response in the unintended direction; inactive means score below 0.9.

Read-out: Broad substrate specificity ATP-binding cassette transporter ABCG2 (Homo sapiens) (UniProt Q9UNQ0)
Test: CLD_ABCG2_6hr: CellzDirect (CLD) Gene Expression Assay for ABC Transporter (ABCG2) at 6 hours (AID 2283660)
Protocol: CLD_6hr is a cell-based, multiplexed-readout assay that uses hepatocyte, a human liver primary cell, with measurements taken at 6 hours after chemical dosing in a 96-well plate.CLD_ABCG2_6hr is one of 16 assay component(s) measured or calculated from the CLD_6hr assay. It is designed to make measurements of mRNA induction, a form of inducible reporter, as detected with chemiluminescence signals by Quantitative Nuclease Protection Assay (qNPA) technology.Data from the assay component CLD_ABCG2_6hr was analyzed at the endpoint, CLD_ABCG2_6hr, in the positive analysis fitting direction relative to DMSO as the negative control and baseline of activity. Using a type of inducible reporter, gain-of-signal activity can be used to understand changes in the reporter gene as they relate to the gene ABCG2. Furthermore, this assay endpoint can be referred to as a primary readout. To generalize the intended target to other relatable targets, this assay endpoint is annotated to the transporter intended target family, where subfamily is ABC transporter.
Human hepatocyte cultures were treated daily for two consecutive days with fresh dosing solutions containing appropriate concentrations of the 320 ToxCast chemicals (chemical identities were blinded to CellzDirect and other ToxCast collaborators), vehicle control (0.2% DMSO), and positive control inducers as summarized in Table 1. Due to the large number of treatment groups and chemicals examined, the ToxCast chemicals were divided into two groups (spanning two independent cultures of hepatocytes from separate donor preparations (Hu778: ToxCast plates 1 and 2; Hu776: ToxCast plates 3 and 4). Each preparation of human hepatocyte cultures was treated with respective vehicle control, medium only control, set of six positive controls/reference chemicals for the five hepatic receptor pathways, and a subset of eight of the ToxCast chemicals (indoxacarb, pyrithiobac-sodium, norflurazon, cyhalofop-butyl, methomyl, thiram, acetochlor, and propiconazole). These replicate data, coupled with internal replicates designed within the blinded ToxCast chemical library, provided additional data to evaluate interindividual differences between hepatocyte preparations and their potential impact on chemical profiles.Cell morphology and integrity were evaluated using phase-contrast microscopy as an indicator of hepatocyte cell health (Tyson & Green, 1987). Cultures for each treatment group (i.e., media, vehicle [0.2% DMSO], positive control inducers [multiple concentrations], and the ToxCast chemicals [multiple concentrations]) were observed and cell morphology was assessed relative to vehicle control cultures at each harvest time point (0, 6, 24, or 48 h). […] Images were evaluated at the conclusion of the study to assess changes in cell integrity and account for the effects of chemical exposure on uncharacteristic changes in concentration-dependent gene expression profiles. The results from these determinations of apparent cytotoxicity were annotated (yes/no) alongside the corresponding qNPA data for reference.At the conclusion of each treatment period, hepatocyte cultures (96-well) were washed with 1 volume of HBSS, lysed by addition of 25 ul ArrayPlate lysis buffer (HTG, Tucson, AZ), and 70 ul/well of Denaturation Oil, denatured by incubation at 95C for 10 min, and frozen at approximately -70C until analysis by nuclease protection assay (qNPA) (Roberts et al., 2007). For qNPA analysis, cell lysates were thawed at 50C for approximately 30 min, qNPA probes were added, and samples were incubated at 95C for 10 min to begin the detection process by denaturing the target RNA, dissociating the duplexes and secondary structure hybridization. At the conclusion of the hybridization period, S1 nuclease reagent was added to each sample to digest all nonprotected nucleotides at 50C for 60-90 min. […]

Broad substrate specificity ATP-binding cassette transporter ABCG2 (Homo sapiens), sequence (Q9UNQ0 whole entry, looked up): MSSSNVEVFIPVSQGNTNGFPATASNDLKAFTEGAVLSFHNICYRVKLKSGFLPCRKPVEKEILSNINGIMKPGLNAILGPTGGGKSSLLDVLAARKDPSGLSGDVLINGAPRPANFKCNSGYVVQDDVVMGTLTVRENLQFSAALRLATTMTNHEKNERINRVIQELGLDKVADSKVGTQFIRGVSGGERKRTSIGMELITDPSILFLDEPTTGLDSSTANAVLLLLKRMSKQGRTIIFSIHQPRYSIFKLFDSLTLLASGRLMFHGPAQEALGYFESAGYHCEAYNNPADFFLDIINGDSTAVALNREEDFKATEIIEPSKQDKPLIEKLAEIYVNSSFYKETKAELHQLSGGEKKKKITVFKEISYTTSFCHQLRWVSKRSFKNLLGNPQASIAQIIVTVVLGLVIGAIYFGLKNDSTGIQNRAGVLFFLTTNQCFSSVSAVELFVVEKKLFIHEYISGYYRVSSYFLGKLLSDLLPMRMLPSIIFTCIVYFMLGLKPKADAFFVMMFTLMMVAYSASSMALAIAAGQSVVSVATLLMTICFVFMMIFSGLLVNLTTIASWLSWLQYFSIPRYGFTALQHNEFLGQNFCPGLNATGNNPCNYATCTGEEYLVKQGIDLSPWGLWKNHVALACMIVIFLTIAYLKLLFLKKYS

Compound | outcome | AC50
CC(C)(C)C(O)/C(=C\c1ccc(Cl)cc1Cl)n1cncn1 (stereo not drawn) | inactive | –
CN1CSC(=S)N(C)C1 | inactive | –
O=[N+]([O-])c1c(Cl)c(Cl)c(Cl)c(Cl)c1Cl | inactive | –
Clc1ccccc1-c1nnc(-c2ccccc2Cl)nn1 | inactive | –
CC(C)(C)C(O)C(Oc1ccc(Cl)cc1)n1cncn1 (stereo not drawn) | inactive | –
CCc1ccc(C(=O)NN(C(=O)c2cc(C)cc(C)c2)C(C)(C)C)cc1 | inactive | –
CC1(c2ccc(Oc3ccccc3)cc2)OC(=O)N(Nc2ccccc2)C1=O (stereo not drawn) | inactive | –
CCC(C)(NC(=O)c1cc(Cl)c(C)c(Cl)c1)C(=O)CCl (stereo not drawn) | inactive | –
CCS(=O)(=O)c1cccnc1S(=O)(=O)NC(=O)Nc1nc(OC)cc(OC)n1 | inactive | –
CCOc1nc(NC)nc(NC(=O)NS(=O)(=O)c2ccccc2C(=O)OC)n1 | inactive | –
CC(C)N(C(=O)COc1nnc(C(F)(F)F)s1)c1ccc(F)cc1 | inactive | –
CNC(=O)Oc1cccc(N=CN(C)C)c1 | inactive | –
CNC(=O)/C=C(\C)OP(=O)(OC)OC | inactive | –
COC(=O)c1ccccc1S(=O)(=O)NC(=O)N(C)c1nc(C)nc(OC)n1 | inactive | –
O=S1OCC2C(CO1)C1(Cl)C(Cl)=C(Cl)C2(Cl)C1(Cl)Cl (stereo not drawn) | inactive | –
ClC1C(Cl)C(Cl)C(Cl)C(Cl)C1Cl (stereo not drawn) | inactive | –
Oc1ccc(Cl)cc1Cc1ccccc1 | inactive | –
CC1(C)C(C=C(Cl)Cl)C1C(=O)OC(C#N)c1ccc(F)c(Oc2ccccc2)c1 (stereo not drawn) | inactive | –
CCOCN(C(=O)CCl)c1c(C)cccc1CC | inactive | –

Compound | outcome | AC50
O=C(O)C(F)(F)C(F)(F)C(F)(F)C(F)(F)C(F)(F)C(F)(F)C(F)(F)F | inactive | –
O=[N+]([O-])/N=C1\NCCN1Cc1ccc(Cl)nc1 | inactive | –
CCC(C)(C)C(=O)OC1=C(c2ccc(Cl)cc2Cl)C(=O)OC12CCCCC2 | inactive | –
CC(C)OC(=O)Nc1cccc(Cl)c1 | inactive | –
OCCOc1ccccc1 | inactive | –
O=C(O)CCCOc1ccc(Cl)cc1Cl | inactive | –
N#Cc1c(Cl)c(Cl)c(Cl)c(C#N)c1Cl | – | 20 µM (active)
O=C1c2ccccc2C(=O)N1SC(Cl)(Cl)Cl | inactive | –
COc1cc(OC)nc(NC(=O)NS(=O)(=O)c2cc(NC=O)ccc2C(=O)N(C)C)n1 | inactive | –
COP(=S)(OC)Oc1ccc([N+](=O)[O-])cc1 | inactive | –
COC(=O)c1ccccc1CS(=O)(=O)NC(=O)Nc1nc(OC)cc(OC)n1 | inactive | –
CC[C@H](C)[C@H]1O[C@]2(C=C[C@@H]1C)C[C@@H]1C[C@@H](C/C=C(\C)[C@@H](O[C@H]3C[C@H](OC)[C@@H](O[C@H]4C[C@H](OC)[C@@H](O)[C@H](C)O4)[C@H](C)O3)[C@@H](C)/C=C/C=C3\CO[C@@H]4[C@H](O)C(C)=C[C@@H](C(=O)O1)[C@]34O)O2 (tested in a mixture with another compound) | inactive | –
N#CN | inactive | –
O=C(O)COc1ccc(Cl)cc1Cl | inactive | –
C[C@H]1[C@H](c2ccc(Cl)cc2)SC(=O)N1C(=O)NC1CCCCC1 | inactive | –
COP(=O)(OC)OC=C(Cl)Cl | inactive | –
CCC(C)Nc1c([N+](=O)[O-])cc(C(C)(C)C)cc1[N+](=O)[O-] (stereo not drawn) | inactive | –
CNC(=O)Oc1ccccc1OC(C)C | inactive | –
CCCN(CCC)c1c([N+](=O)[O-])cc(C(F)(F)F)cc1[N+](=O)[O-] | inactive | –
